Data on seven compounds can be found in PubChem BioAssay (NCI).

Holding throughout (assay): NCI-60 one-dose screen, 48 h (100 = growth as untreated, 0 = no growth, -100 = all killed)
One assay deals with EKVX NSCLC. The following applies: 10 µM unless noted.
The next assay concerns SN12C renal. Particulars: 10 µM unless noted.
For the next assay, the system named is UO-31 renal. The following applies: 10 µM unless noted.
The next assay relates to TK-10 renal. Particulars: 10 µM unless noted.
A further assay has as its system ACHN renal. Particulars: 10 µM unless noted.
Another assay has as its system CAKI-1 renal. The following applies: 10 µM unless noted.
A further assay has as its system A498 renal. The following applies: 10 µM unless noted.
The next assay relates to MOLT-4 leukemia. The following applies: 10 µM unless noted.
A further assay concerns SR leukemia. The following applies: 10 µM unless noted.
The subject of a further assay is RPMI-8226 leukemia. The following applies: 10 µM unless noted.
A further assay relates to OVCAR-8 ovarian. Particulars: 10 µM unless noted.
A further assay concerns OVCAR-5 ovarian. The following applies: 10 µM unless noted.
For another assay, the system named is OVCAR-4 ovarian. The following applies: 10 µM unless noted.
The next assay relates to SK-OV-3 ovarian. Particulars: 10 µM unless noted.
The subject of a further assay is IGROV1 ovarian. The following applies: 10 µM unless noted.
For the next assay, the system named is OVCAR-3 ovarian. Particulars: 10 µM unless noted.
Another assay has as its system HS 578T breast. The following applies: 10 µM.
The next assay relates to NCI/ADR-RES ovarian. Particulars: 10 µM unless noted.
In another assay the test system is CCRF-CEM leukemia. Particulars: 10 µM unless noted.
Another assay has as its system SK-MEL-2 melanoma. Particulars: 10 µM unless noted.

Structures are written as SMILES. About 83,000 compounds went through this panel and 20% of them were active in at least one assay; those are over-represented in the sample as a whole.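 For each line, cells grew in 96-well plates with the test compound present at a single concentration for 48 hours.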 Unmarked numbers belong to inactive results. Active and inactive are the calls of the source. How the source made its calls: active means growth percent below 10; inactive means the rest.

Take `O=C(Cc1ccc(Nc2ccnc(C(F)(F)F)c2)cc1)N/N=C/c1ccccc1O`: the growth was 25.7% in the assay with EKVX NSCLC; 36.1% in the assay on SN12C renal; 0.112% (active) with UO-31 renal; 22.7% with TK-10 renal; 4.09% (active) in the assay with ACHN renal; 32.3% in the assay with CAKI-1 renal. The growth in the assay with A498 renal was 145%; in the assay on MOLT-4 leukemia, 64.4%; with SR leukemia it was 98.2%; with RPMI-8226 leukemia, 29.6%; with OVCAR-8 ovarian it was 25.6%; with OVCAR-5 ovarian, 28.1%. Moreover, the growth in the assay with OVCAR-4 ovarian is 18.4%; in the assay on SK-OV-3 ovarian it was 17.1%; in the assay on IGROV1 ovarian it was 18.8%; in the assay on OVCAR-3 ovarian it was 40.8%; with HS 578T breast, 102%; with NCI/ADR-RES ovarian it was 23.8%.

For the compound `CCCCCc1c(C)[nH]c(/C=C2\N=C(c3ccc[nH]3)C=C2CC)c1C`, the growth in the assay on EKVX NSCLC was -90.3% (active); in the assay on SN12C renal, -89.9% (active); in the assay on UO-31 renal, -85.8% (active); with TK-10 renal, -88.9% (active); in the assay with ACHN renal it was -94.7% (active); with CAKI-1 renal it was -82.1% (active). For the same compound, the growth in the assay with A498 renal was -90.8% (active); in the assay with CCRF-CEM leukemia, -58.3% (active); in the assay on MOLT-4 leukemia, -58.8% (active); with RPMI-8226 leukemia it was -63.7% (active); in the assay on OVCAR-8 ovarian it was -65.2% (active); in the assay on OVCAR-5 ovarian, -95.5% (active). Also, the growth in the assay on OVCAR-4 ovarian is -89.8% (active); in the assay with SK-OV-3 ovarian, -95.5% (active); in the assay on IGROV1 ovarian, -63.3% (active); with OVCAR-3 ovarian it was -97.5% (active); in the assay with HS 578T breast, -27.5% (active); with NCI/ADR-RES ovarian it was -78.8% (active).

On to `C[C@@H]1C[C@H](N)C[C@H](c2ccncc2NC(=O)c2ccc(F)c(-c3c(F)cccc3F)n2)C1`, for which the growth in the assay on EKVX NSCLC is 74.9%; in the assay on SN12C renal, 58.2%; in the assay on UO-31 renal, 25.3%; in the assay with TK-10 renal it was 67.6%; in the assay on ACHN renal, 60.5%; in the assay on CAKI-1 renal it was 27.7%. In addition, the growth is 35.9% in the assay with A498 renal; 9.29% (active) in the assay with MOLT-4 leukemia; -17.7% (active) in the assay on SR leukemia; 4.68% (active) in the assay on RPMI-8226 leukemia; 62.6% in the assay on OVCAR-8 ovarian; 71.3% in the assay with OVCAR-5 ovarian. In addition, the growth is 53.2% with OVCAR-4 ovarian; 62% in the assay with SK-OV-3 ovarian; 46.5% with IGROV1 ovarian; 74.5% in the assay with OVCAR-3 ovarian; 65.8% in the assay on NCI/ADR-RES ovarian.

Consider `O=C(Nc1ccccc1)C(CCCCN1C(=O)c2ccccc2C1=O)N1C(=O)c2ccccc2C1=O` (stereo not drawn), for which the growth in the assay on EKVX NSCLC was 105%; with SN12C renal, 102%; with UO-31 renal, 84.3%; in the assay on TK-10 renal, 105%; with ACHN renal, 103%; in the assay with CAKI-1 renal, 105%. For the same compound, the growth is 99.1% with A498 renal; 100% with CCRF-CEM leukemia; 96.5% in the assay with MOLT-4 leukemia; 92.7% with SR leukemia; 86.2% in the assay with RPMI-8226 leukemia; 103% in the assay on OVCAR-8 ovarian. In addition, the growth in the assay on OVCAR-5 ovarian is 103%; with OVCAR-4 ovarian it was 106%; with SK-OV-3 ovarian, 107%; in the assay with IGROV1 ovarian it was 110%; with OVCAR-3 ovarian, 107%; in the assay with HS 578T breast it was 106%. The growth in the assay on NCI/ADR-RES ovarian is 98.6%.

On to `CCCCCCCCCCCCCC(=S)NCCCC[C@H](NC(=O)OCc1ccccc1)C(=O)Nc1ccccc1`, for which the growth with SK-MEL-2 melanoma was 40.5%; in the assay with SN12C renal it was 27.3%; in the assay with UO-31 renal, 28.6%; in the assay with ACHN renal, 24.6%; in the assay on CAKI-1 renal it was 34.5%; in the assay on A498 renal, 55.4%. Moreover, the growth in the assay on CCRF-CEM leukemia is 27.3%; in the assay with MOLT-4 leukemia, 21.6%; in the assay on RPMI-8226 leukemia it was 32%; in the assay on OVCAR-8 ovarian, 40.3%; in the assay on OVCAR-5 ovarian, 89.5%; with OVCAR-4 ovarian it was 54.6%. The growth is 78.2% with SK-OV-3 ovarian; 54% in the assay with IGROV1 ovarian; 22.1% in the assay with OVCAR-3 ovarian; 61.1% in the assay on HS 578T breast; 34.8% in the assay with NCI/ADR-RES ovarian.

`CCCCN(CCCC)CCC(=O)c1ccc(OC)c2ccccc12`: the growth was 92.8% with EKVX NSCLC; 94.9% with SN12C renal; 57.9% in the assay on UO-31 renal; 97.8% in the assay with TK-10 renal; 92.3% in the assay on ACHN renal; 52.1% in the assay on CAKI-1 renal. For the same compound, the growth with A498 renal was 107%; with CCRF-CEM leukemia, 35.7%; in the assay with MOLT-4 leukemia, 28.6%; with SR leukemia it was 38.9%; in the assay on RPMI-8226 leukemia, 35.6%; in the assay with OVCAR-8 ovarian, 75.3%. The growth with OVCAR-5 ovarian was 102%; in the assay with OVCAR-4 ovarian it was 102%; in the assay with SK-OV-3 ovarian, 107%; in the assay with HS 578T breast, 106%; with NCI/ADR-RES ovarian, 107%.

As for `COc1cc(Nc2ccnc3ccc(Br)cc23)cc(OC)c1OC`, the growth in the assay with EKVX NSCLC was 53.4%; in the assay with SN12C renal it was 41.5%; in the assay with UO-31 renal, 40.2%; in the assay with TK-10 renal, 56.8%; in the assay on ACHN renal, 37.6%; with CAKI-1 renal, 31.9%. Also, the growth is 32.8% with CCRF-CEM leukemia; 32.1% with MOLT-4 leukemia; 15.7% with SR leukemia; 30.4% in the assay on RPMI-8226 leukemia; 36.6% in the assay on OVCAR-8 ovarian; 51.6% with OVCAR-5 ovarian. The growth is 62.5% in the assay with OVCAR-4 ovarian; 36.6% in the assay on SK-OV-3 ovarian; 38.2% with IGROV1 ovarian; 29.8% in the assay with OVCAR-3 ovarian; 12.8% in the assay on NCI/ADR-RES ovarian.
